Experimental findings from the supplement of paper PMC6555819 are described below.

Test in all cases: PBM binding z-score (relative to random genomic background probes); higher = stronger binding; sequences stand for … in GC…GCGATTGACAGCGTAGAATGAAGG
The test system of assay [1] is RARb homodimer (NR concentration 270 nM). An outline of the steps:
(§1)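 Ligand-free nuclear receptor dimers were bound for 1 h to custom Agilent 4×180K protein-binding microarrays. Detection used antibodies against each partner (one per run). Binding z-scores rest on regression-normalized fluorescence, with random background probes as the reference.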

Assay [2] deals with RARg:RXRa (NR concentration 270 nM, RXRa partner concentration 90 nM). The method in brief: as §1
The test system of assay [3] is RARg homodimer (NR concentration 270 nM). The method in brief: as §1
Assay [4] has as its system RXRa DBDmut IVT, anti-RXR (DBD mutation: RXRa K156A/R161A, NR concentration 90 nM). An outline of the steps: as §1
Assay [5] deals with RXRa homodimer (NR concentration 180 nM). An outline of the steps:
as §1

Assay [6] relates to THRa:RXRa (NR concentration 90 nM, RXRa partner concentration 90 nM). The method in brief:
as §1

The test system of assay [7] is THRa homodimer (NR concentration 90 nM). The method in brief:
as §1

Assay [8] concerns VDR homodimer (NR concentration 270 nM). An outline of the steps:
as §1

Take ATACTAAGGTGATCGTGAGGTCGTTGATACTAAC: the PBM binding z-score came to 1.76 in assay [1]; 2.89 in assay [2]; 1.27 in assay [3]; 1.35 in assay [4]; 2.06 in assay [5]; 3.7 in assay [6]. The PBM binding z-score in assay [7] stood at 3.46; in assay [8], 3.43.

In the case of TGCATGAGGTTATAAGATCAGGGAACGTTGCAAA, the PBM binding z-score was 0.168 in assay [1]; 1.64 in assay [2]; 1.08 in assay [3]; 1.32 in assay [4]; 1.84 in assay [5]; 1.93 in assay [6]. In addition, the PBM binding z-score was 0.273 in assay [7] and 0.679 in assay [8].

In the case of TCTTGTAGATGAAGCAGGTTAAGAAAGCCTGAGT, the PBM binding z-score in assay [1] is -0.21; in assay [2] it was -0.0639; in assay [3], -0.213; in assay [4], 0.667; in assay [5], 0.257; in assay [6] it was -0.0515. Moreover, the PBM binding z-score was -0.455 in assay [7] and -0.176 in assay [8].

Turning to TCTCGGACGACACGAAGGTCAGAGCTTTCCAGAG, the PBM binding z-score in assay [1] was found to be 3.12; in assay [2] it was 2.49; in assay [3], 2.65; in assay [4], 0.495; in assay [5], 2; in assay [6] it was 1.53. Also, the PBM binding z-score in assay [7] was 0.0855; in assay [8] it was 0.189.

Regarding CCTGCTAGGTCATGGTCAGCAAATCTACAGTATG, the PBM binding z-score in assay [1] was 2.81; in assay [2], 4.02; in assay [3], 4.6; in assay [4] it was 1.74; in assay [5], 2.84; in assay [6], 3.09. For the same sequence, the PBM binding z-score was 1.37 in assay [7] and 0.339 in assay [8].

In the case of TAGCCTAGGTCATGCGGGCCGGTATAGTGTCGGC, the PBM binding z-score was 2.61 in assay [1]; 3.71 in assay [2]; 4.32 in assay [3]; 0.444 in assay [4]; 3.02 in assay [5]; 2.97 in assay [6]. In addition, the figures for the PBM binding z-score in assay [7] and in assay [8] were 0.888 and 0.344, respectively.

Consider CCGACTGGGGCAAGTTTACCATAACGCACAGCCA, for which the PBM binding z-score in assay [1] is 0.697; in assay [2] it was 0.446; in assay [3], 0.667; in assay [4] it was 0.533; in assay [5], 0.261; in assay [6] it was -0.0579. The figures for the PBM binding z-score in assay [7] and in assay [8] were -0.484 and 0.132, respectively.

As for CAAACTAGGTCAACGGAAGGTCAAAGTCCGCATG, the PBM binding z-score in assay [1] was found to be 5.37; in assay [2] it was 8.1; in assay [3], 6.98; in assay [4], 2.17; in assay [5], 5.99; in assay [6], 4.24. The PBM binding z-score in assay [7] worked out at 2.34; in assay [8] it was 3.65.

Consider TTACCAAGGTGAAAGGTCGTTGTTGCACGCCTTG, for which the PBM binding z-score in assay [1] is 2.51; in assay [2] it was 3.79; in assay [3], 1.79; in assay [4], 0.868; in assay [5], 5.4; in assay [6] it was 3.45. For the same sequence, the results for the PBM binding z-score in assay [7] and in assay [8] were 1.38 and 1.08, respectively.

For the sequence AGAATGAGGTAACCAAAGATCAGGGAAACGCTTG, the PBM binding z-score in assay [1] was -0.385; in assay [2], 0.568; in assay [3] it was 0.561; in assay [4], -0.346; in assay [5], 0.827; in assay [6], 2.05. In addition, the PBM binding z-score in assay [7] is 0.539; in assay [8] it was -0.262.

In the case of TCTCGGAGGAGACGAAAGGTCAGAGCTCGACATC, the PBM binding z-score in assay [1] was 4.19; in assay [2] it was 3.79; in assay [3] it was 3.46; in assay [4], 0.134; in assay [5], 4.08; in assay [6] it was 2.42. Moreover, the PBM binding z-score in assay [7] was determined as 0.0723; in assay [8] it was 0.0625.

As for TAGCCTAGGTCAGATCGAGCCAGTATACGCTATA, the PBM binding z-score in assay [1] is 1.71; in assay [2], 2.36; in assay [3], 3.3; in assay [4], -0.301; in assay [5] it was 1.23; in assay [6], 1.61. For the same sequence, the figures for the PBM binding z-score in assay [7] and in assay [8] were -0.233 and -0.594, respectively.

In the case of CGTCCAAGGCCATAGGAGGTCAGTGAAGACAGAT, the PBM binding z-score was 3.61 in assay [1]; 2.74 in assay [2]; 3.57 in assay [3]; 0.911 in assay [4]; 1.74 in assay [5]; 3.89 in assay [6]. The PBM binding z-score in assay [7] was 1.18; in assay [8], 1.42.

Regarding CAAACTAGGTCACCGGAAGGTCAAAGTGCGCATG, the PBM binding z-score in assay [1] was found to be 5.82; in assay [2], 8.58; in assay [3], 7.66; in assay [4], 2.19; in assay [5], 6.73; in assay [6] it was 4.72. The PBM binding z-score in assay [7] came to 3.05; in assay [8], 3.53.

Consider TCATATAGGTAATCCAGGTGAAAGTCGGCATCTA, for which the PBM binding z-score stood at 0.511 in assay [1]; 0.501 in assay [2]; 0.455 in assay [3]; 1.5 in assay [4]; 0.995 in assay [5]; 2.41 in assay [6]. For the same sequence, the PBM binding z-score in assay [7] was 1.35; in assay [8], 0.168.

For the sequence TGACTGAGGTTATAAGATCAGGGAACGTTGCAAA, the PBM binding z-score in assay [1] came to 0.146; in assay [2], 1.59; in assay [3] it was 0.985; in assay [4], 0.64; in assay [5] it was 1.87; in assay [6] it was 1.58. For the same sequence, the PBM binding z-score in assay [7] was -0.016; in assay [8] it was 0.435.
